Out of some 39,000 compounds screened, about 3,300 (8.5%) were called active. The sample as a whole holds a higher share of actives than the screen did.
system: HepG2; assay: cytotoxicity call (relative viability < 0.9); conditions: 10 µM

| Compound | cytotoxicity call |
| --- | --- |
| Cc1ccc(S(=O)(=O)N[C@@H](Cc2ccccc2)C(=O)NCCn2cc(-c3ccc(C(=O)NO)s3)nn2)cc1 | inactive |
| C[C@@H]1CCCCO[C@H](CN(C)S(=O)(=O)c2ccccc2)[C@H](C)CN([C@@H](C)CO)C(=O)c2cc(NC(=O)NC3CCCCC3)ccc2O1 | inactive |
| Cc1cc(C(=O)O)cc(S(N)(=O)=O)c1 | active |
| C[C@@H]1CN([C@@H](C)CO)C(=O)Cc2cc(NC(=O)Nc3ccc(C(F)(F)F)cc3)ccc2O[C@@H]1CN(C)Cc1ccc(-c2ccccc2)cc1 | active |
| C[C@@H]1CN([C@H](C)CO)S(=O)(=O)c2ccc(/C=C/c3ccccc3)cc2O[C@@H]1CN(C)C(=O)CN1CCOCC1 | inactive |
| C[C@H](CO)N1C[C@H](C)[C@H](CN(C)Cc2ccc(C(F)(F)F)cc2)OCCCC[C@H](C)Oc2ccc(NC(=O)Nc3ccc(F)cc3)cc2C1=O | active |
| C[C@H](CO)N1C[C@H](C)[C@H](CN(C)S(=O)(=O)c2ccc(F)cc2)Oc2c(NC(=O)c3cnccn3)cccc2C1=O | inactive |
| C[C@H]1CCCCO[C@H](CN(C)C(=O)Nc2ccc(C(F)(F)F)cc2)[C@@H](C)CN([C@@H](C)CO)C(=O)c2cc(NS(=O)(=O)c3ccc(Cl)cc3)ccc2O1 | inactive |
| C[C@@H]1CN([C@H](C)CO)C(=O)c2cc(N(C)C)ccc2O[C@@H](C)CCCCO[C@@H]1CN(C)C(=O)Nc1ccc(C(F)(F)F)cc1 | inactive |
| C[C@@H]1CN([C@H](C)CO)C(=O)Cc2cc(NC(=O)CCN3CCOCC3)ccc2O[C@@H]1CN(C)S(=O)(=O)c1ccccc1 | inactive |
| C[C@@H]1CN([C@@H](C)CO)C(=O)Cc2cc(NC(=O)Nc3ccc(C(F)(F)F)cc3)ccc2O[C@H]1CN(C)Cc1ccc(Oc2ccccc2)cc1 | inactive |
| C[C@@H]1CCCCO[C@H](CN(C)Cc2ccc(C(F)(F)F)cc2)[C@H](C)CN([C@H](C)CO)C(=O)c2cc(NC(=O)c3ccccc3)ccc2O1 | inactive |
| C[C@H](CO)N1C[C@H](C)[C@@H](CN(C)CC2CCCCC2)OCCCC[C@H](C)Oc2ccc(NC(=O)Cc3ccccc3)cc2C1=O | inactive |
| COCC(=O)N1C[C@H](C)[C@H](OC)CN(C)C(=O)c2cc(NC(=O)Nc3cccc(F)c3)ccc2OC[C@H]1C | inactive |
| C[C@@H]1CN([C@H](C)CO)C(=O)c2cc(NC(=O)Nc3ccc(C(F)(F)F)cc3)ccc2O[C@@H]1CN(C)Cc1ccc2c(c1)OCO2 | active |
| COc1ccc([Si](C)(C)[C@H]2[C@H](CCOC(=O)NCCCCCC(=O)NO)O[C@@]3(C(=O)N(Cc4ccccc4)c4ccc(I)cc43)[C@@H]2C)cc1 | inactive |
| C[C@@H]1CN([C@H](C)CO)C(=O)c2cc(NC(=O)Nc3ccc(C(F)(F)F)cc3)ccc2O[C@@H](C)CCCCO[C@@H]1CN(C)S(=O)(=O)c1ccc(F)cc1 | inactive |
| O=C(CN1CCOCC1)N[C@@H]1CC[C@H](CCNC(=O)Nc2cc(F)ccc2F)O[C@H]1CO | inactive |
| Cc1ccc(S(=O)(=O)NCC[C@@H]2CC[C@H](NS(=O)(=O)c3ccccc3Cl)[C@@H](CO)O2)cc1 | inactive |
| C[C@@H]1CN([C@@H](C)CO)S(=O)(=O)c2ccc(C#CC3CCCCC3)cc2O[C@@H]1CN(C)C(=O)Cc1ccncc1 | inactive |
| C[C@@H]1CCCCO[C@@H](CN(C)CC2CCCCC2)[C@H](C)CN([C@@H](C)CO)C(=O)c2cc(NC(=O)Nc3cccc4ccccc34)ccc2O1 | active |
| O=C(O)CCc1nc2ccccc2[nH]1 | inactive |

| Compound | cytotoxicity call |
| --- | --- |
| COc1ccc(NC(=O)Nc2cccc3c2O[C@@H](CN(C)Cc2ccc(C(F)(F)F)cc2)[C@H](C)CN([C@@H](C)CO)C3=O)cc1 | inactive |
| C[C@H](CO)N1C[C@H](C)[C@H](CN(C)CC2CCCCC2)Oc2c(NC(=O)Nc3ccc(F)cc3)cccc2C1=O | inactive |
| C[C@H](CO)N1C[C@H](C)[C@@H](CN(C)Cc2ccc3c(c2)OCO3)Oc2ccc(NC(=O)Nc3cccc4ccccc34)cc2CC1=O | inactive |
| O=C(C[C@@H]1CC[C@H]2[C@@H](COC[C@H](O)CN2C(=O)Nc2cccc(Cl)c2)O1)NCc1ccccc1F | inactive |
| COc1ccc(NC(=O)N(C)C[C@H]2OCc3cnnn3CCCC(=O)N([C@H](C)CO)C[C@H]2C)c(OC)c1 | inactive |
| CC(C)NC(=O)Nc1ccc2c(c1)C(=O)N([C@@H](C)CO)C[C@H](C)[C@@H](CN(C)S(C)(=O)=O)OCCCC[C@H](C)O2 | inactive |
| C[C@@H]1CN([C@@H](C)CO)C(=O)c2cc(NC(=O)Nc3ccccc3)ccc2O[C@@H](C)CCCCO[C@@H]1CN(C)C(=O)Nc1ccccc1 | inactive |
| C[C@@H]1CN([C@H](C)CO)C(=O)c2cc(NC(=O)NC3CCCCC3)ccc2O[C@@H]1CN(C)Cc1ccc(Oc2ccccc2)cc1 | active |
| C[C@@H]1CCCCO[C@H](CN(C)CC2CCCCC2)[C@H](C)CN([C@H](C)CO)C(=O)c2cc(NC(=O)c3ccccc3)ccc2O1 | active |
| CCCN(C)C[C@H]1OCCCC[C@@H](C)Oc2ccc(NC(=O)Nc3ccc(C(F)(F)F)cc3)cc2C(=O)N([C@H](C)CO)C[C@H]1C | inactive |
| Cc1noc(C)c1NC(=O)N(C)C[C@H]1Oc2ccc(NS(=O)(=O)c3ccccc3)cc2CC(=O)N([C@@H](C)CO)C[C@@H]1C | inactive |
| C[C@H]1CN([C@@H](C)CO)C(=O)Cc2cc(NS(=O)(=O)c3cn(C)cn3)ccc2O[C@H]1CN(C)S(=O)(=O)c1ccc(F)cc1 | inactive |
| C[C@@H]1CN([C@H](C)CO)C(=O)c2cc(NC(=O)Nc3ccc(C(F)(F)F)cc3)ccc2O[C@@H](C)CCCCO[C@@H]1CN(C)Cc1ccccc1 | active |
| Cc1noc(C)c1NC(=O)N(C)C[C@@H]1Oc2ccc(NC(=O)Cn3cnnn3)cc2C(=O)N([C@@H](C)CO)C[C@H]1C | inactive |
| O=C(C[C@@H]1CC[C@@H]2[C@H](COC[C@H](O)CN2C(=O)c2ccncc2)O1)NC1CCC1 | inactive |
| CC(C)NC(=O)N(C)C[C@@H]1Oc2cc(C#Cc3ccccn3)ccc2S(=O)(=O)N([C@@H](C)CO)C[C@H]1C | inactive |
| O=C(O)c1ccc2nc(O)c(=O)[nH]c2c1 | inactive |
| Cc1noc(C)c1S(=O)(=O)N(C)C[C@H]1Oc2ccc(NC(=O)C3CC3)cc2CC(=O)N([C@H](C)CO)C[C@@H]1C | inactive |
| O=c1[nH]c(=O)n([C@H]2C[C@H](O)[C@@H](CO)O2)cc1C(F)(F)F | active |
| C[C@@H]1CN([C@@H](C)CO)C(=O)c2cccc(NS(=O)(=O)c3ccc(Cl)cc3)c2O[C@@H]1CN(C)Cc1ccc(Oc2ccccc2)cc1 | inactive |
| O=C1C[C@H](N2C(=O)CCC2=O)[C@@H]2CO[C@@H]1O2 | inactive |

Reference: the antibiotic and cytotoxicity screens of Wong et al. (2023)
